Source: PubChem BioAssay
Inconclusive results are not listed. The source made the active and inactive calls.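 The calls were made as follows, unless noted: active = binding below the plate cutoff, the plate median minus 3 SD, with a reading above zero; inconclusive = below the plate cutoff but reading exactly zero; inactive = the rest.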

Tests used:
[1] = yeast TOR pathway RPL19A-GFP modulators, primary screen, cell-based, S. cerevisiae, multiplex flow cytometry (AID 1862; in the data active = percent of DMSO control GFP below about 86%;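 also: lower values mimic rapamycin by blocking the RPL19A rise seen in DMSO cells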); conditions: S. cerevisiae RPL19A-GFP strain, flow cytometry fluorescence, 3 h; at 10 µM; stronger effect = lower value
[2] = modulators of MEP2-GFP levels in yeast, primary screen, S. cerevisiae, multiplex flow cytometry (AID 1867;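 active = GFP response, as percent of the DMSO control, above the screen-wide mean plus 3 SD, about 139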;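 also: median GFP channel fluorescence of barcode-gated MEP2-GFP cells measured by flow cytometry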); conditions: S. cerevisiae MEP2-GFP strain, 3 h, at 10 µM, stronger effect = higher value, 100% means same as DMSO wells
[3] = modulators of CIT2-GFP expression in yeast, primary screen, S. cerevisiae, GFP fusion, multiplex flow cytometry (AID 1870;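 active = percent response above a set limit, the screen-wide mean plus 3 SD, cut at about 130% in these data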;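 also: barcoded CIT2-GFP strain pooled with four other GFP strains with rapamycin as positive control; median GFP fluorescence per well over plate mean of DMSO wells so 100% = DMSO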); conditions: 3 h, at 10 µM, stronger effect = higher value
[4] = modulators of LAP4-GFP expression in yeast, primary screen, S. cerevisiae, multiplex flow cytometry (AID 1873;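 active = GFP signal, as percent of the solvent control, above the screen mean plus 3 SD, about 149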); conditions: 3 h, at 10 µM, stronger effect = higher value
[5] = modulators of AGP1-GFP expression in yeast TOR pathway, primary screen, cell-based, multiplex flow cytometry, S. cerevisiae (AID 1887;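 active = GFP signal above the screen-wide mean plus 3 SD, that is over about 124.5% of the solvent control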;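 also: AGP1-GFP fusion strain of S. cerevisiae within a five-strain barcoded multiplex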); conditions: 3 h, at 10 µM, stronger effect = higher value
[6] = inhibitors of CD8+ T cell-vesicle binding, pilot screen, LFA-1/ICAM-1 modulator project, MLPCN validation set, flow cytometry (AID 2523;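 active = response below a set limit, under 55% cells CD8-positive and vesicle-bound, and CD8 cells' 90th-percentile brightness under 279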;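 as to vesicle binding response: mean PE anti-B7-1 fluorescence of CD8+ cells relative to row control; 100% = QL9-loaded vesicles with DMSO vehicle in the same plate row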); conditions: 2C mouse CD8+ T cells, at 7 µM, stronger effect = lower value; double positive events: measured here: CD8+/vesicle+ event percentage
[7] = molecular target: Integrin beta-1 (Homo sapiens) + Integrin alpha-4 (Homo sapiens) (UniProt P13612+P05556); experiment: inhibition of HUTS-21 binding to VLA-4, pilot screen, VLA-4 allosteric modulator project, U937 cells, HUTS-21 mAb, flow cytometry, validation set (AID 2674;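 active = inhibition above 50%, about 3 SD of the validation set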;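 also: antibody binding induced by the VLA-4 ligand LDV present at three times its Kd; 0% = LDV ligand with antibody and no compound and 100% = antibody without LDV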); conditions: HUTS-21 LIBS mAb binding, at 6.7 µM, stronger effect = higher value, binding induced by LDV ligand
Chain of Integrin beta-1 (Homo sapiens) + Integrin alpha-4 (Homo sapiens) (P05556 whole entry, looked up): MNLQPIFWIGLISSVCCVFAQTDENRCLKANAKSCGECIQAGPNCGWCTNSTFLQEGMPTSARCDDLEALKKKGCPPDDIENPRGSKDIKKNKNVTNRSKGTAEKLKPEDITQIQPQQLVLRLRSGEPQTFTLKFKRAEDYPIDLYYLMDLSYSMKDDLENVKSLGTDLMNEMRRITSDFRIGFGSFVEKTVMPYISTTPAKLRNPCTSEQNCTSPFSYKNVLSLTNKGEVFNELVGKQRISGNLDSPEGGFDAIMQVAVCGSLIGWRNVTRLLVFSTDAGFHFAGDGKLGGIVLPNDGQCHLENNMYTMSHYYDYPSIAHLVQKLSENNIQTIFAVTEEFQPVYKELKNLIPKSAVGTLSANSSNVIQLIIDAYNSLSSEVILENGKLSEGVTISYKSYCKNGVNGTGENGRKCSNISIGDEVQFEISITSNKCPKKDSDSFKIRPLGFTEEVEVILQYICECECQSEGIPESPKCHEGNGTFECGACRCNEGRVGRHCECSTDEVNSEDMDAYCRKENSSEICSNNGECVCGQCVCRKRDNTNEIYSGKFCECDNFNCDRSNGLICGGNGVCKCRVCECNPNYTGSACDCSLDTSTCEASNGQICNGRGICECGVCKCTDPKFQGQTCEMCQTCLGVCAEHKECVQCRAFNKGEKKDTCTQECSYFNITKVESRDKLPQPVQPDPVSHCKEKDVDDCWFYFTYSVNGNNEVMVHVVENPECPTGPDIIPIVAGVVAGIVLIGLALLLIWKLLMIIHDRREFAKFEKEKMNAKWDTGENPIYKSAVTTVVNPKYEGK
Chain of Integrin beta-1 (Homo sapiens) + Integrin alpha-4 (Homo sapiens) (P13612 whole entry, looked up): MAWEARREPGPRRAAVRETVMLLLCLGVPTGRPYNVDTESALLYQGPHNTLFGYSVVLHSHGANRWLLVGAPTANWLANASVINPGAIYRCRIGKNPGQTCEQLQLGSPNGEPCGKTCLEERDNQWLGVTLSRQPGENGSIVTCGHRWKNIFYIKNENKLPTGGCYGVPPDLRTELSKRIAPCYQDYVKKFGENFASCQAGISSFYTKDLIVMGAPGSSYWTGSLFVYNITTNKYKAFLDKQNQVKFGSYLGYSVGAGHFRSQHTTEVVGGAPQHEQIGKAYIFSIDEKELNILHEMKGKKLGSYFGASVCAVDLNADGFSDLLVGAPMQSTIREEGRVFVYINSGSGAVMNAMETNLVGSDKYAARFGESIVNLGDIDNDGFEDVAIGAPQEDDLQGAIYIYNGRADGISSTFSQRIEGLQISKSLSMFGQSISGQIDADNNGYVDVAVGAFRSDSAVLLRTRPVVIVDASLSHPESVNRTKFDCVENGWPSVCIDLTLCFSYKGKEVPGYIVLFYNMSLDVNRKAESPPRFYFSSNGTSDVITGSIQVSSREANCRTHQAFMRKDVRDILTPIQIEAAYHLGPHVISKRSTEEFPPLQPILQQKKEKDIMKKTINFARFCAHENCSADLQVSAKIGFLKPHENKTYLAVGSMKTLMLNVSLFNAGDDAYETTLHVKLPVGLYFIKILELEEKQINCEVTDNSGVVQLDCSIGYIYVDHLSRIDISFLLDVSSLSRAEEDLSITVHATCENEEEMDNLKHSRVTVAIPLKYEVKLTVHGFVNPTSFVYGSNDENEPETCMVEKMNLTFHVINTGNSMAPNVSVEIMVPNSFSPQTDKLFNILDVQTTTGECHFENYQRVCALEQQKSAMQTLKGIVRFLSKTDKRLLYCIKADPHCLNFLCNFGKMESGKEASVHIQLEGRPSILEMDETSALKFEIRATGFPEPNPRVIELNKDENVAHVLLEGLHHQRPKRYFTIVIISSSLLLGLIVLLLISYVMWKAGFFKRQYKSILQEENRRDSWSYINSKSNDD

[8] = molecular target: Beta-adrenergic receptor kinase 1 (Homo sapiens) (UniProt P25098); experiment: GRK2 binders displacing RNA aptamer, biochemical, validation, human GRK2, bead flow cytometry (AID 488806;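 active = aptamer binding inhibition above 30%, about 3 SD of noise from non-fluorescent compounds; inactive = inhibition at or below 30%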); conditions: bead-bound GRK2, FAM-aptamer displacement, at 10 µM, stronger effect = higher value
Chain of Beta-adrenergic receptor kinase 1 (Homo sapiens) (P25098 whole entry, looked up): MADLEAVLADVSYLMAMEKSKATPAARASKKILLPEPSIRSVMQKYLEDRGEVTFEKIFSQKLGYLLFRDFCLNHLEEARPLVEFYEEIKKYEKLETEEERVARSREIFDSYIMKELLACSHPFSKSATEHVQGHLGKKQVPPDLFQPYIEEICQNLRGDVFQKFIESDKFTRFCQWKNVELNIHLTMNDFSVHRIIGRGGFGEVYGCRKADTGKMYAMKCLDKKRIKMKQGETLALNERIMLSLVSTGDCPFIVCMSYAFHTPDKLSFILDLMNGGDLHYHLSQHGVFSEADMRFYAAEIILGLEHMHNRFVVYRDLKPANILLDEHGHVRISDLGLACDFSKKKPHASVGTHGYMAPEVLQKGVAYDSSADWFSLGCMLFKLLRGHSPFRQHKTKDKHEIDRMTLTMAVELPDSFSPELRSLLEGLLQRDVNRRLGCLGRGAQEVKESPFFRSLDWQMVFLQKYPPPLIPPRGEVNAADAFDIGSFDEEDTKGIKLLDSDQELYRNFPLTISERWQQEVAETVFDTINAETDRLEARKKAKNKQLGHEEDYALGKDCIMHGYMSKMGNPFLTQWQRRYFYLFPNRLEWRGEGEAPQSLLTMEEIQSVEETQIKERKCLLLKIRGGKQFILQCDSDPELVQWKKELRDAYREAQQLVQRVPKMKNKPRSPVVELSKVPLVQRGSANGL

[9] = molecular target: Beta-2 adrenergic receptor (Homo sapiens) (UniProt P07550); experiment: beta2AR agonists driving receptor internalization, pilot screen, cell-based, FAP fluorogen, flow cytometry, validation set (AID 504459;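 active = percent response above 42, roughly 3 SD of non-fluorescent test compounds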;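 also: agonist-driven loss of surface beta2AR via internalization measured by FAP dye flow cytometry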); conditions: Am2.2-beta2AR cells, FAP surface receptor flow cytometry; at 10 µM; stronger effect = higher value
Chain of Beta-2 adrenergic receptor (Homo sapiens) (P07550 whole entry, looked up): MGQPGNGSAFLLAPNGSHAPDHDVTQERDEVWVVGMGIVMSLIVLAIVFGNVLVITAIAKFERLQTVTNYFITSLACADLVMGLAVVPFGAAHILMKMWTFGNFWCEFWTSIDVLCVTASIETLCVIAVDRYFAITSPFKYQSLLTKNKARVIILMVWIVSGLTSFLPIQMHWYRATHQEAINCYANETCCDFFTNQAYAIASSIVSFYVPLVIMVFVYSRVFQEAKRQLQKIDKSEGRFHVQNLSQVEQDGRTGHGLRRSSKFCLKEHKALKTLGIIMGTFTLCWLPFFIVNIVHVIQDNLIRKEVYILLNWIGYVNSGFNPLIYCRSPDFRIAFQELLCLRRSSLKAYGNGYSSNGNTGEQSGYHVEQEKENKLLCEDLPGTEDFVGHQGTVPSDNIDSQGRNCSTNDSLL

[10] = molecular target: AP-2 complex subunit beta (Homo sapiens) (UniProt P63010); experiment: inhibitors of arrestin peptide binding to AP2, pilot screen, biochemical, validation set, GST-AP2 beads, flow cytometry (AID 504541;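 active = inhibition above 54%, about 3 SD of non-fluorescent compounds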;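 also: AP2 carries R879A mutation and is captured from E. coli lysate; bead-bound FITC arrestin peptide fluorescence measuring arrestin peptide binding to AP2; 0% = DMSO wells and 100% = excess unlabeled arrestin peptide control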); conditions: FITC arrestin peptide, at 10 µM, stronger effect = higher value, AP2 beta2 appendage fragment, R879A mutant
Chain of AP-2 complex subunit beta (Homo sapiens) (P63010 whole entry, looked up, the tested form may be a part, one chain of several): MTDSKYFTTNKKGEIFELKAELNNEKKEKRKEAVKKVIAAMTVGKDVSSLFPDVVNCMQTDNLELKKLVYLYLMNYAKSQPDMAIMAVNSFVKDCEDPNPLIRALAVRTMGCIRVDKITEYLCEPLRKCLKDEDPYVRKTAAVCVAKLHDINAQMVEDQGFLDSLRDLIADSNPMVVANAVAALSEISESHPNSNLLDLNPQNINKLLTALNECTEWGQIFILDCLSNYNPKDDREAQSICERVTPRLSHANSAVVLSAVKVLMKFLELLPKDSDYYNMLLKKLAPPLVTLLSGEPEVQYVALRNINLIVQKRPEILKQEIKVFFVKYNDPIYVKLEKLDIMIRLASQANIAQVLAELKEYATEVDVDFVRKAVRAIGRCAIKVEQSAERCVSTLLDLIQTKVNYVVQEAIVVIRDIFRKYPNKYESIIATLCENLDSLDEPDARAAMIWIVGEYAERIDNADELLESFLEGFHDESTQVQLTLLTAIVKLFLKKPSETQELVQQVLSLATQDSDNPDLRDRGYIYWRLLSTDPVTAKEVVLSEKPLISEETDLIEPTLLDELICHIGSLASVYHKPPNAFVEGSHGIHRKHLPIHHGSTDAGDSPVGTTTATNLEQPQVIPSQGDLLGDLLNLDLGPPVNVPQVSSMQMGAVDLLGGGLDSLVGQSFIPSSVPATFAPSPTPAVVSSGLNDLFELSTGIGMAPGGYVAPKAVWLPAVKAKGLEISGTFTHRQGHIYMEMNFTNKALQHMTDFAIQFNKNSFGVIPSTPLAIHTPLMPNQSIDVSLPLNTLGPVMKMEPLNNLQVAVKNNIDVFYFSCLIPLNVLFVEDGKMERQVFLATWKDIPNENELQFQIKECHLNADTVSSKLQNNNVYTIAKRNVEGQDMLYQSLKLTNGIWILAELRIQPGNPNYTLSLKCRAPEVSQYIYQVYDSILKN

[11] = yeast V-ATPase proton transport modulators, S. cerevisiae, pHLuorin, HTS validation (AID 504600; in the data active = response above about 15%;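 also: plate controls were DMSO for no effect and reference compound for full effect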); conditions: S. cerevisiae pHLuorin cytosolic pH, at 10 µM, stronger effect = higher value
[12] = test system: anti-desmoglein-3 scFv antibody binding to human DSG3; experiment: inhibitors of anti-DSG3 scFv binding to DSG3, pilot screen, biochemical, validation compound set, bead-based, flow cytometry (AID 588368); conditions: Protein G beads, DSG3-Fc, scFv-GFP binding, at 10 µM, stronger effect = lower value;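 also: signal is the median channel fluorescence of bead-bound GFP antibody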
[13] = inhibitors of fungal efflux pumps CDR1, CDR2, MDR1, pilot screen, validation compound set, multiplex, phenotypic (AID 588506;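 active = efflux inhibition above 0.42, the validation set average plus 4 SD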;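 also: Nile Red retained in cells so higher fluorescence means more efflux inhibition; 0 = negative control wells and 1 = enniatin B 25 µM full block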); conditions: S. cerevisiae pump-expressing triplex, Nile Red efflux flow cytometry; at 10 µM; stronger effect = higher value; the pumps come from Candida albicans
[14] = molecular target: ATP-binding cassette sub-family B member 6 (Homo sapiens) (UniProt Q9NP58); experiment: ABCB6 transporter inhibitors, pilot screen, K562-ABCB6 cells, flow cytometry, validation set (AID 588550;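 active = inhibition above the screen-wide mean plus 3 SD, about 51%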;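 also: 0% = DMSO wells and 100% = benzethonium chloride 70 µM positive control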); conditions: K562-ABCB6 porphyrin accumulation, 1 h, at 10 µM, stronger effect = higher value
Chain of ATP-binding cassette sub-family B member 6 (Homo sapiens) (Q9NP58 whole entry, looked up): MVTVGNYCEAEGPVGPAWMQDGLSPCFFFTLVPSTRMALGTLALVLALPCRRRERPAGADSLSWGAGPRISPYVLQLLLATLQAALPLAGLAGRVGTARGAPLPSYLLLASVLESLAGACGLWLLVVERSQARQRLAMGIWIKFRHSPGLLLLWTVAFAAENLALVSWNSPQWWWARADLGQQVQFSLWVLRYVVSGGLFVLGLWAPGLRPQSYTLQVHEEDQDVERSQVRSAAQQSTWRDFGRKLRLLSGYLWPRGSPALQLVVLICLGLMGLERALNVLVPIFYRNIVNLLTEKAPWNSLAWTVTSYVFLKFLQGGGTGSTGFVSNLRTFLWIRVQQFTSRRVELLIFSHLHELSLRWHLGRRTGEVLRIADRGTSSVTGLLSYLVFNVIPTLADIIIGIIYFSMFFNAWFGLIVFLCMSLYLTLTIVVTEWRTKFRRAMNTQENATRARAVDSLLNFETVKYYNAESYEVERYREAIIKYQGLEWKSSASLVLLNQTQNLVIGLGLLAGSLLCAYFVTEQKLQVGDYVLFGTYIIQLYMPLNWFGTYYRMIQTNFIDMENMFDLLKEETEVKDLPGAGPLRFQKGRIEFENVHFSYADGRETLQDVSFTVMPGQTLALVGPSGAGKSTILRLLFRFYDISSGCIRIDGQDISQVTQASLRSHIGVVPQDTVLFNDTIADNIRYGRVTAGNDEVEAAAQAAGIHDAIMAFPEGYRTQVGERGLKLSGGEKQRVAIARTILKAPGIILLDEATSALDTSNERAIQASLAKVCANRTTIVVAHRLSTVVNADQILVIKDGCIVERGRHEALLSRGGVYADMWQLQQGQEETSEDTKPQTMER

[15] = promoters of myeloid differentiation in arrested cells, primary screen, cell-based, GFP/MAC1 double positive, flow cytometry, validation set (AID 588685;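 active = differentiation response of at least 50%, scaled between solvent and reference control, from cells with both markers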;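 also: compound exposure lasts four days before antibody staining and flow analysis; 0% = DMSO wells and 100% = 5 µM fulvestrant positive control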); conditions: ER-HoxA9 marrow cells, stronger effect = higher value, normalized: vehicle 0, fulvestrant 100
[16] = RPL19A-GFP modulators, yeast TOR pathway, confirmation, cell-based, S. cerevisiae, flow cytometry, cherry picks, mother/daughter gates (AID 2270;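 active = GFP response below 50% of the DMSO control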); conditions: S. cerevisiae RPL19A-GFP strain, 3 h, at 10 µM, stronger effect = lower value, 100 = same GFP as DMSO wells
[17] = LAP4-GFP expression modulators in yeast, confirmation, cell-based, cherry picks, flow cytometry, mother/daughter gates (AID 2271;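 active = GFP response above 150% of the DMSO control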;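 also: ratio of sample to DMSO plate mean so 100% equals DMSO level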); conditions: S. cerevisiae LAP4-GFP strain, 3 h, at 10 µM, stronger effect = higher value, 100 means same as DMSO control
[18] = modulators of MEP2-GFP levels in yeast, confirmation, S. cerevisiae, flow cytometry GFP, cherry picks (AID 2272;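 active = GFP response above 150% of the DMSO control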;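 also: ratio of well signal to plate DMSO mean so 100% equals DMSO level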); conditions: S. cerevisiae MEP2-GFP strain, 3 h, at 10 µM, stronger effect = higher value
[19] = modulators of CIT2-GFP expression in yeast, confirmation, S. cerevisiae, GFP fusion, cherry picks, mother/daughter gates (AID 2274;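 active = GFP response above 150% of the DMSO level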); conditions: S. cerevisiae CIT2-GFP strain, flow cytometry, 3 h, at 10 µM, stronger effect = higher value
[20] = superoxide lowering in aged yeast cells, pilot screen, validation compound set (AID 2706;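 active = superoxide response below 65% of plate, a cut near 3 SD across the whole screen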;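 also: yeast exposed to compound for one week at 30 degrees C before staining; 100% = mean of all compound wells on the same plate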); conditions: S. cerevisiae aging, superoxide DHE fluorescence; at 10 µM, stronger effect = lower value
[21] = measured here: daughter cell gate
[22] = measured here: mother cell gate

CCOC(=O)Cc1c(C)nc(N)[nH]c1=O
inactive: percent of DMSO control GFP [1] 101% | GFP response vs DMSO [2] 95.1% | percent response of DMSO control [3] 102% | GFP response vs DMSO [4] 91.4% | GFP response, % of DMSO [5] 94.3% | vesicle binding response [6] 276% | inhibition [7] -1.49% | aptamer binding inhibition [8] 3% | response [9] -4.96% | inhibition [10] -8.2% | response [11] -0.76% | binding (% of control) [12] 107% | inhibition [14] 15% | differentiation response [15] 22.7%
active: efflux inhibition (fraction of control) [13] 0.52
64.8%: double positive events [6]

OC[C@@H](O)[C@@H](O[C@H]1O[C@H](CO)[C@@H](O)[C@H](O)[C@H]1O)[C@H](O)[C@@H](O)CO
inactive: percent of DMSO control GFP [1] 102% | GFP response vs DMSO [2] 103% | percent response of DMSO control [3] 88.4% | GFP response vs DMSO [4] 92% | GFP response, % of DMSO [5] 95% | vesicle binding response [6] 208% | aptamer binding inhibition [8] 0% | response [9] -1.29% | inhibition [10] 13.8% | response [11] -1.56% | binding (% of control) [12] 102% | inhibition [14] -1% | differentiation response [15] 20.8%
65%: double positive events [6]
active: efflux inhibition (fraction of control) [13] 0.8

Nc1nc2c(ncn2COCCO)c(=O)[nH]1
97.9%: GFP response relative to DMSO ([17]; measured here: daughter cell gate response)
active: percent of DMSO control GFP [1] 78.1%
inactive: GFP response vs DMSO [2] 123% | percent response of DMSO control [3] 103% | GFP response vs DMSO [4] 74.8% | GFP response vs DMSO [16] 100% | GFP response relative to DMSO [17] 101% | GFP response vs DMSO [18] 99.5% | GFP response, % of DMSO [19] 101% | vesicle binding response [6] 154% | inhibition [7] 16.2% | superoxide response (% of plate) [20] 83.2% | aptamer binding inhibition [8] 6% | response [9] -6.98% | inhibition [10] -5.88% | response [11] 0.6% | binding (% of control) [12] 107% | efflux inhibition (fraction of control) [13] -0.09 | inhibition [14] 0% | differentiation response [15] -4.91%
101%: GFP response vs DMSO [16, 21]
104%: GFP response, % of DMSO [19, 21]
63.1%: double positive events [6]
100%: GFP response vs DMSO [16, 22] | GFP response relative to DMSO ([17]; measured here: mother cell gate response) | GFP response, % of DMSO [19, 22]

Cc1ccccc1OCC(O)CN1CCN(C)CC1 (stereo not drawn)
62.9%: double positive events [6]
inactive: percent of DMSO control GFP [1] 97.9% | GFP response vs DMSO [2] 115% | percent response of DMSO control [3] 112% | GFP response vs DMSO [4] 75.9% | vesicle binding response [6] 193% | inhibition [7] 4.52% | superoxide response (% of plate) [20] 107% | aptamer binding inhibition [8] 3% | response [9] -6.23% | inhibition [10] 5.62% | response [11] -0.77% | binding (% of control) [12] 103% | efflux inhibition (fraction of control) [13] 0.27 | inhibition [14] 7% | differentiation response [15] -2.46%

O=C(OCC1OC2OC3(CCCCC3)OC2C2OC3(CCCCC3)OC12)c1ccccc1 (stereo not drawn)
60.9%: double positive events [6]
inactive: percent of DMSO control GFP [1] 90.9% | GFP response vs DMSO [2] 104% | percent response of DMSO control [3] 116% | GFP response vs DMSO [4] 76.5% | vesicle binding response [6] 154% | inhibition [7] 5.49% | superoxide response (% of plate) [20] 102% | aptamer binding inhibition [8] 5% | response [9] 11.7% | inhibition [10] 5.67% | response [11] 1.42% | binding (% of control) [12] 128% | efflux inhibition (fraction of control) [13] 0.09 | inhibition [14] 5% | differentiation response [15] -0.82%

CC[C@H]1OC(=O)[C@H](C)[C@@H](O[C@H]2C[C@@](C)(OC)[C@@H](O)[C@H](C)O2)[C@H](C)[C@@H](O[C@@H]2O[C@H](C)C[C@H](N(C)C)[C@H]2O)[C@](C)(O)C[C@@H](C)[C@@H]2N[C@@H](COCCOC)O[C@H]([C@H]2C)[C@]1(C)O
inactive: percent of DMSO control GFP [1] 95% | GFP response vs DMSO [2] 130% | percent response of DMSO control [3] 95.2% | GFP response vs DMSO [4] 79.2% | vesicle binding response [6] 137% | inhibition [7] 6.46% | superoxide response (% of plate) [20] 106% | aptamer binding inhibition [8] 29% | response [9] -13.2% | inhibition [10] -5.27% | binding (% of control) [12] 103% | efflux inhibition (fraction of control) [13] -0.31 | inhibition [14] 8% | differentiation response [15] -4.91%
active: response [11] 32.7%
63.9%: double positive events [6]

CC12CCC(C(=O)N3CCCCC3)([C@H](Br)C1=O)C2(C)C (stereo partly drawn)
inactive: percent of DMSO control GFP [1] 90.6% | GFP response vs DMSO [2] 119% | percent response of DMSO control [3] 101% | GFP response vs DMSO [4] 78.7% | vesicle binding response [6] 272% | inhibition [7] 8.4% | superoxide response (% of plate) [20] 101% | aptamer binding inhibition [8] -1% | response [9] -6.79% | inhibition [10] -4.61% | response [11] 0.52% | binding (% of control) [12] 98.5% | efflux inhibition (fraction of control) [13] -0.13 | inhibition [14] 11% | differentiation response [15] -1.64%
65.8%: double positive events [6]

CCOc1ccc(C(=O)Nc2ccc(N3CCN(C(C)=O)CC3)cc2)cc1[N+](=O)[O-]
inactive: percent of DMSO control GFP [1] 93% | GFP response vs DMSO [2] 106% | percent response of DMSO control [3] 115% | GFP response vs DMSO [4] 78.7% | vesicle binding response [6] 210% | inhibition [7] 3.55% | superoxide response (% of plate) [20] 100% | aptamer binding inhibition [8] 3% | response [9] -6.75% | inhibition [10] -0.46% | response [11] 0.55% | binding (% of control) [12] 99.4% | efflux inhibition (fraction of control) [13] 0.27 | inhibition [14] 11% | differentiation response [15] -1.64%
68.5%: double positive events [6]

O=C1NC2(Nc3ccccc31)C(=O)Nc1ccc(Br)cc12 (stereo not drawn)
72%: double positive events [6]
inactive: percent of DMSO control GFP [1] 91.7% | GFP response vs DMSO [2] 127% | percent response of DMSO control [3] 102% | GFP response vs DMSO [4] 85.8% | vesicle binding response [6] 220% | inhibition [7] -3.24% | superoxide response (% of plate) [20] 102% | aptamer binding inhibition [8] 2% | response [9] -4.23% | inhibition [10] 1.97% | response [11] 1.05% | binding (% of control) [12] 98.7% | efflux inhibition (fraction of control) [13] -0.13 | inhibition [14] 9% | differentiation response [15] 0%
